Reference: PubChem BioAssay (NCI)
Where “and” joins values, the source holds several entries; their conditions need not be identical. Equal values may be shown once. About 79,000 compounds went through this panel and 15% of them were active in at least one assay; those are over-represented in the sample as a whole. The source holds several records for some structures; these can differ, active in one and inactive in another. Calls of active or inactive are those of the source. Cut-off read from the data, not from the text of the source: active = growth inhibition above about 70%; inactive = the rest.

How the values were obtained:
[1] = NCI Yeast Anticancer Drug Screen. Data for the rad50 strain (AID 155);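 note: 0% = growth of vehicle-only cultures of the same strain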; settings: S. cerevisiae rad50 strain growth inhibition, stronger effect = higher value
Procedure, shortened: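 Growth of the mutant yeast was measured after compound exposure and referenced to vehicle-treated cultures.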

[2] = NCI Yeast Anticancer Drug Screen. Data for the mec2-1 strain (AID 157); settings: S. cerevisiae mec2-1 strain, stronger effect = higher value
Procedure, shortened: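 Cells of the genetically defined mec2-1 yeast strain are incubated with test compound. Inhibition of growth is calculated against vehicle-treated controls.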

[3] = NCI Yeast Anticancer Drug Screen. Data for the sgs1 mgt1 strain (AID 161);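 note: 0% = growth of cultures given vehicle only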; settings: S. cerevisiae sgs1 mgt1 strain, stronger effect = higher value
Procedure, shortened: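 Genetically altered yeast, compound exposure, growth inhibition relative to vehicle.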

[4] = NCI Yeast Anticancer Drug Screen. Data for the cln2 rad14 strain (AID 165);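 note: 0% = growth equal to vehicle treated cultures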; settings: S. cerevisiae cln2 rad14 strain, stronger effect = higher value
Procedure, shortened: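 The screen exposed genetically defined yeast (cln2 rad14) to test compounds and scored growth inhibition relative to vehicle-treated controls.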

[5] = NCI Yeast Anticancer Drug Screen. Data for the bub3 strain (AID 167); settings: S. cerevisiae bub3 mutant strain, stronger effect = higher value
Procedure, shortened: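 Whole-cell yeast assay. The mutant strain was incubated with compounds, and growth inhibition was determined by comparison with vehicle-treated cells.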

[6] = NCI Yeast Anticancer Drug Screen. Data for the mlh1 rad18 strain (AID 175); settings: S. cerevisiae mlh1 rad18 strain growth inhibition, stronger effect = higher value
Procedure, shortened: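 Compound-treated yeast growth, normalised to vehicle controls. Strain bears defined DNA repair mutations.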

[7] = at 5.0 µM (retest, dose inferred, filed as 0.5)
[8] = at 50.0 µM (retest, dose inferred, filed as 5.0)

Measured: growth inhibition

c1ccc2c(c1)[nH]c1c(N3CCOCC3)nnc(N3CCOCC3)c12
active: [3]; at 50.0 µM 77.8% | [6]; at 50.0 µM 83%
inactive: [1]; [7] 2% | [1]; [8] 1% | [1]; at 50.0 µM 35.5% | [2]; [7] -5% | [2]; [8] 3% | [2]; at 50.0 µM 44% | [3]; [7] -2% | [3]; [8] 0% | [4]; [7] -2% | [4]; [8] -5% | [4]; at 50.0 µM 35.3% | [5]; [7] 0% | [5]; [8] -1% | [5]; at 50.0 µM 47.1% | [6]; [7] -6% | [6]; [8] -6%

NCC(=O)OCN1C(=O)C2C3C=CC(C2C1=O)C1C2C(=O)N(COC(=O)CN)C(=O)C2C31 (configuration not stated)
active: [6]; [8] 71%
inactive: [1]; [7] 28% | [1]; [8] 63% | [1]; at 50.0 µM -5.35% and 24% | [2]; [7] 20% | [2]; [8] 39% | [2]; at 50.0 µM 8.65% and -62% | [3]; [7] 25% | [3]; [8] 45% | [3]; at 50.0 µM 4.85% and -30.4% | [4]; [7] 21% | [4]; [8] 55% | [4]; at 50.0 µM 23.5% and -6.55% | [5]; [7] 24% | [5]; [8] 68% | [5]; at 50.0 µM -15.2% and -46.8% | [6]; [7] 26% | [6]; at 50.0 µM -18.6% and -43.7%

CCCCCCCCCCCCSC(=NC)NC
91% (active) and 46% (inactive): [5]; [7]
active: [1]; [8] 99% and 98% | [1]; at 50.0 µM 99.5% and 99.4% | [2]; [8] 100% and 98% | [2]; at 50.0 µM 99.7% and 99.5% | [3]; [8] 99% | [3]; at 50.0 µM 99.4% and 99.1% | [4]; [8] 99% | [4]; at 50.0 µM 96.2% and 98% | [5]; [8] 100% | [5]; at 50.0 µM 99.5% and 99% | [6]; [8] 99% and 98% | [6]; at 50.0 µM 99.1% and 98.8%
inactive: [1]; [7] 65% and 27% | [2]; [7] 48% and 19% | [4]; [7] 4% and -9% | [6]; [7] 27% and 24%
80% (active) and 65% (inactive): [3]; [7]

CC(C)(C)CC(C)(C)c1ccc(OCCO)cc1
-49.5% (inactive) and 99.3% (active): [4]; at 50.0 µM
active: [1]; [8] 98% | [2]; [8] 99% | [3]; [8] 97% | [4]; [8] 99% | [5]; [8] 99% | [6]; [8] 99%
-27.9% (inactive) and 99.5% (active): [6]; at 50.0 µM
25.9% (inactive) and 99.5% (active): [3]; at 50.0 µM
-22.7% (inactive) and 99.6% (active): [1]; at 50.0 µM
-40.5% (inactive) and 99.5% (active): [5]; at 50.0 µM
-11.3% (inactive) and 99.5% (active): [2]; at 50.0 µM
inactive: [1]; [7] -2% | [2]; [7] -16% | [3]; [7] -6% | [4]; [7] -13% | [5]; [7] -21% | [6]; [7] -5%

O=C(Nc1ccc(C(=O)O)c(O)c1)c1ccccc1
inactive: [1]; [7] -2% | [1]; [8] 40% | [1]; at 50.0 µM 1.35% and -5.6% | [2]; [7] -12% | [2]; [8] -26% | [2]; at 50.0 µM 0.7% and -0.4% | [3]; [7] 0% | [3]; [8] 0% | [3]; at 50.0 µM -20% and 3.05% | [4]; [7] -4% | [4]; [8] -5% | [4]; at 50.0 µM -26.9% and 14.5% | [5]; [7] 1% | [5]; [8] 6% | [5]; at 50.0 µM 15.7% and 12.3% | [6]; [7] -3% | [6]; [8] 6% | [6]; at 50.0 µM 8.1% and -3.2%

CCC[CH2][Sn]1([CH2]CCC)[O]N=C(c2ccccc2)C(c2ccccc2)[O]1 (configuration not stated)
inactive: [1]; [7] 19% | [1]; [8] 19% | [2]; [7] 20% | [2]; [8] 20% | [3]; [7] -1% | [3]; [8] -1% | [4]; [7] 8% | [4]; [8] 8% | [5]; [7] 12% | [5]; [8] 12% | [6]; [7] 12% | [6]; [8] 12%
active: [1]; at 50.0 µM 88.4% | [2]; at 50.0 µM 87.8% | [3]; at 50.0 µM 89.4% | [4]; at 50.0 µM 79.7% | [5]; at 50.0 µM 78.8% | [6]; at 50.0 µM 79.9%

c1ccc(-c2[nH]c3ccccc3c2-c2ccccn2)cc1
active: [1]; at 50.0 µM 91.8% | [2]; at 50.0 µM 99.3% | [3]; at 50.0 µM 95.6% | [4]; at 50.0 µM 99.1% | [5]; at 50.0 µM 98.7% | [6]; at 50.0 µM 98.8%
inactive: [1]; [7] 3% | [1]; [8] 8% | [2]; [7] -2% | [2]; [8] -2% | [3]; [7] 4% | [3]; [8] 23% | [4]; [7] 4% | [4]; [8] 8% | [5]; [7] 0% | [5]; [8] 2% | [6]; [7] 5% | [6]; [8] 13%

O=C1C(=Cc2ccc(O)cc2)N=C(c2ccccc2)N1n1c(-c2ccccc2)nc2ccccc2c1=O
active: [1]; at 50.0 µM 71% | [3]; at 50.0 µM 73.2% | [5]; at 50.0 µM 89.4% | [6]; at 50.0 µM 91.8%
inactive: [1]; [7] 2% | [1]; [8] 39% | [2]; [7] -2% | [2]; [8] 23% | [2]; at 50.0 µM 38.9% | [3]; [7] 9% | [3]; [8] 29% | [4]; [7] 18% | [4]; [8] 40% | [4]; at 50.0 µM 44.9% | [5]; [7] 12% | [5]; [8] 57% | [6]; [7] 12% | [6]; [8] 64%

C=C1C(=O)N2c3ccccc3C(C)(C)C2(S)C(=O)N1C (configuration not stated)
inactive: [1]; [7] 9% | [2]; [7] 3% | [3]; [7] 3% | [3]; [8] 67% | [4]; [7] -9% | [4]; [8] 40% | [4]; at 50.0 µM 63.9% | [5]; [7] -5% | [6]; [7] 5%
active: [1]; [8] 87% | [1]; at 50.0 µM 88.8% | [2]; [8] 86% | [2]; at 50.0 µM 95.6% | [3]; at 50.0 µM 96.5% | [5]; [8] 78% | [5]; at 50.0 µM 93.6% | [6]; [8] 83% | [6]; at 50.0 µM 96.7%

O=[N+]([O-])c1ccc(N/N=C/CC(O)(C(F)(F)F)C(F)(F)F)c([N+](=O)[O-])c1
active: [1]; [8] 98% | [1]; at 50.0 µM 88.6% | [2]; [8] 98% | [2]; at 50.0 µM 91.5% | [3]; [8] 97% | [3]; at 50.0 µM 91.8% | [4]; [8] 98% | [4]; at 50.0 µM 88% | [5]; [8] 98% | [5]; at 50.0 µM 86.4% | [6]; [8] 98% | [6]; at 50.0 µM 89.9%
inactive: [1]; [7] 0% | [2]; [7] -1% | [3]; [7] -1% | [4]; [7] 25% | [5]; [7] 13% | [6]; [7] 3%

Cc1cc(N)c(S)cc1C
59.8% (inactive) and 77% (active): [6]; at 50.0 µM
42.9% (inactive) and 75.5% (active): [5]; at 50.0 µM
70% (active) and 40% (inactive): [6]; [8]
inactive: [1]; [7] 6% and -2% | [1]; [8] 25% and 28% | [1]; at 50.0 µM 65.1% and 25.8% | [2]; [7] -8% and 0% | [2]; [8] 25% and 31% | [2]; at 50.0 µM 19.9% and 24.2% | [3]; [7] 1% | [3]; [8] 44% and 37% | [3]; at 50.0 µM 21.3% and 50.4% | [4]; [7] -1% and -7% | [4]; [8] 2% and 7% | [4]; at 50.0 µM -50% and 30.4% | [5]; [7] -2% and 1% | [5]; [8] 59% and 47% | [6]; [7] 2% and -2%

O=c1[nH]c2cc([N+](=O)[O-])ccc2nc1/C=C(\O)c1ccc([N+](=O)[O-])cc1
active: [1]; [8] 86% | [3]; [8] 85% | [5]; [8] 86% | [6]; [8] 77%
inactive: [1]; [7] 21% | [1]; at 50.0 µM 54.2% and -3.6% | [2]; [7] -4% | [2]; [8] 59% | [2]; at 50.0 µM 16.1% and -6.35% | [3]; [7] 13% | [4]; [7] 4% | [4]; [8] 38% | [4]; at 50.0 µM 34% and -15.9% | [5]; [7] 11% | [5]; at 50.0 µM 4.75% and 5.75% | [6]; [7] 6% | [6]; at 50.0 µM 68.4% and -1.4%
82.1% (active) and -3.95% (inactive): [3]; at 50.0 µM

Nc1nccnc1C(=O)O
inactive: [1]; [7] -166% | [1]; [8] -152% | [1]; at 50.0 µM -12.1% and 7.75% | [2]; [7] -49% | [2]; [8] -52% | [2]; at 50.0 µM 20.9% and 0.9% | [3]; [7] -63% | [3]; [8] -61% | [3]; at 50.0 µM -2.45% and 6.3% | [4]; [7] -59% | [4]; [8] -54% | [4]; at 50.0 µM 67.5% and 5.6% | [5]; [7] -74% | [5]; [8] -75% | [5]; at 50.0 µM 18.8% and -1.75% | [6]; [7] -145% | [6]; [8] -108% | [6]; at 50.0 µM 11.6% and 8.25%

CC(C)(C)OC(=O)NCCc1cccc2c1oc1c(CCC(=O)O)cccc12
active: [1]; [8] 76% | [1]; at 50.0 µM 89.6% | [2]; [8] 95% | [2]; at 50.0 µM 78.4% | [4]; [8] 99% | [4]; at 50.0 µM 87% | [5]; [8] 88% | [5]; at 50.0 µM 79.6% | [6]; [8] 96% | [6]; at 50.0 µM 83.5%
inactive: [1]; [7] -14% | [2]; [7] -1% | [3]; [7] 3% | [3]; [8] 53% | [3]; at 50.0 µM 68.7% | [4]; [7] -16% | [5]; [7] -20% | [6]; [7] -7%
